Activity calls are given as the source filed them.
assay: plasmodial surface anion channel blockers, osmotic lysis – cell-based, P. falciparum Indochina, OD700, 1 h, primary screen (AID 1154); conditions: P. falciparum Indochina infected RBC osmotic lysis, higher = more signal, called active from +8 up or from −8 down

z-score, active:
C=C(CCCC)/C(=C/C[C@@H](OC(=O)c1ccncc1)c1ccc(OCCO)cc1)c1cc(C(=O)OC)ccc1OC 17.3, C=C(CCCC)C(=O)CC[C@@H](OC(=O)c1ccccc1-c1ccccc1C(=O)O)c1ccc(OCCO)cc1 17.2, COCCOC(=O)N1C(=O)[C@@]2(c3cc(C#CCC(C(=O)OC)C(=O)OC)ccc31)[C@H](C(=O)Nc1nc3ccccc3s1)[C@H]1C(=O)O[C@H](c3ccccc3)[C@H](c3ccccc3)N1[C@@H]2c1ccccc1OCCO 11.2, C=CC[C@@]12N=C(c3ccc(OCCCO)cc3)O[C@@H]1c1ccccc1N(C)C2=O 33.2, COC(=O)[C@@]1(Cc2ccccc2)N=C(c2ccc(OCCCO)cc2)O[C@H]1c1ccccc1 23.4, COc1cccc(-c2cccc(=O)o2)c1 10.4, C=C(CCCC)/C(=C/C[C@@H](OC(C)=O)c1ccc(OCCO)cc1)c1cnc2ccccc2c1 24, COc1cc2c(cc1O)C(C1CC1)N(Cc1sc3ccccc3c1Cl)CC2 (stereo not given) 13.1, CN1C=C(C(=O)OCCS(C)(=O)=O)C(C(=O)OCCS(C)(=O)=O)=CC(c2ccc(CO)cc2)=CC1C1CC1 (stereo not given) 11.3, O=C1C[C@@](C(=O)NCC(F)(F)F)(c2ccc([N+](=O)[O-])cc2)[C@@H](c2ccc(CO)cc2I)N1C1CCCCC1 16.9, [N-]=[N+]=Nc1ccccc1[C@@H]1OC(c2ccc(OCCCO)cc2)=N[C@]1(Cc1ccccc1)C(=O)N1CCOCC1 31.8, C=C(C(=O)CC[C@@H](OC(=O)c1cccnc1)c1ccccc1OCCO)C(C)C 15.1

z-score, inactive:
CC(C)[Si]1(C(C)C)O[C@@H](c2ccccc2)c2cc(-c3ccc(-c4ccc(Cl)c(Cl)c4)o3)nc(-c3ccccc3)c21 0.704, OCCCC1=CC(c2cccs2)N(Cc2cc3c(cc2Br)OCO3)CC1 (stereo not given) 5.53, CCOC(=O)C[C@H]1[C@H](OC(=O)c2ccc(C(=O)c3ccccc3)cc2)[C@@H](NC(=O)c2ccc3ccccc3c2)c2cc(OCCCO)ccc2N1C(=O)Cc1ccc(OC)cc1 6.12, C=C(CC1([C@@H](NP(=O)(c2ccccc2)c2ccccc2)[C@H]2C[C@@H]2CCCC)CC1)c1ccccc1 0.579, COc1cc(COC(C)=O)ccc1OC(C)=O -1.49, NC(=O)N1C(=O)C2C(C1=O)C1C=C(c3ccc(CO)cc3)C2C(c2cccs2)N1Cc1cccc(OC(F)(F)F)c1 (stereo not given) 3.08, COCCOC(=O)N1C(=O)[C@@]2(c3cc(C#CCNC(N)=O)ccc31)[C@H](C(=O)N1CCN(c3ncccn3)CC1)[C@H]1C(=O)O[C@H](c3ccccc3)[C@H](c3ccccc3)N1[C@@H]2c1ccc(OCCO)cc1 6.11, CCCc1cc2c(n1Cc1cc(F)cc(F)c1)C(C)C1CN(C(=O)c3ccccc3)C(C)(C(=O)OC)C21 (stereo not given) 3.82, CCCC[C@@H]1C[C@H]1[C@@H](NC(=O)c1ccco1)c1ccc(-c2ccccc2)cc1 -0.38, C=C[C@H](CO[Si](CC)(CC)CC)N(Cc1ccc(OC(C)=O)c(OC)c1)S(=O)(=O)c1ccc(Br)cc1 -0.0878, NC(=O)NCC#Cc1ccc2c(c1)[C@]1(C(=O)N2)[C@H](c2ccc(O)cc2)N2[C@H](c3ccccc3)[C@H](c3ccccc3)OC(=O)[C@H]2[C@@H]1C(=O)O 3.1, COC(=O)C[C@H]1O[C@]2(C(=O)N(C)c3ccccc32)[C@@H](C)[C@@H]1[Si](C)(C)F -0.0899, O=C1C2C=CC(C(O)c3cc(C(F)(F)F)cc(C(F)(F)F)c3)N(n3cnnc3)C2C(=O)N1Cc1ccccc1 (stereo not given) 1.56, Cc1nc2cc(Br)ccc2c(=O)o1 0.252, COc1cc2c(cc1O)C(c1cccs1)N(C)CC2 (stereo not given) 4.23, Cc1ccc(N2C(=O)c3ccccc3[C@@H](C(=O)NC3CC3)[C@@H]2c2ccc(CO)cc2)nc1 1.92, Cc1ccc(S[C@]2(C(=O)NCCCN(C)C)CC(=O)N(Cc3cc(C(F)(F)F)cc(C(F)(F)F)c3)[C@@H]2c2ccc(CO)cc2)cc1 1.24, C=C(COC)/C(=C/C[C@@H](OC(=O)c1ccncc1)c1ccc(CO)o1)c1cc(C(=O)OC)ccc1OC 3.87, C=C[C@H](OC)[C@@H](OC(=O)Nc1ccc(OC)cc1)c1ccc(O)c(F)c1 4.19, COCCOC(=O)N1C(=O)[C@@]2(c3cc(C#CC4(O)CCCCCC4)ccc31)[C@H](c1ccccc1OCCO)N1[C@H](c3ccccc3)[C@H](c3ccccc3)OC(=O)[C@H]1[C@@H]2C(=O)N1CCN(c2ncccn2)CC1 1.67, C=CC(=C)[C@H]1Oc2ccccc2S(=O)(=O)N2CCC[C@@H]12 4.63, COCCOC(=O)N1C(=O)[C@@]2(c3cc(C#CCCO)ccc31)[C@H](C(N)=O)[C@H]1C(=O)O[C@H](c3ccccc3)[C@H](c3ccccc3)N1[C@@H]2c1ccc(O)cc1 2.44, C=CCNC(=O)[C@H]1[C@@H]2C(=O)O[C@@H](c3ccccc3)[C@@H](c3ccccc3)N2[C@@H](c2ccccc2OCCO)[C@]12C(=O)Nc1ccc(C#CCC(C(=O)OC)C(=O)OC)cc12 5.08

From PubChem BioAssay
